# Most compounds without a hit are left out; they make up all but 3.1% or so of the library.
# p53null 32C kill: kills p53 null cells at the permissive temperature | hit rate 0.62% among 55,000 | Potency, µM (titrated, usually from 46.1 µM), most hits filed as cytotoxic | H1299-neo p53 null cells, ATP luminescence, 24 h, 32C | AID 903; also: nearly all actives have a fitted effect of over 55% in size
#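 Cytotoxicity: H1299-neo (no p53), 32C, 24 h treatment. Concentrations up to 46 uM. Readout cellular ATP, luminescence. Normalization to DMSO basal and tamoxifen 100 uM maximal kill.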
# OvCa metastasis: ovarian cancer metastasis inhibition, 3D TME model; SKOV3ip1-GFP adhesion/invasion on 3D omental model, fluorescence; Potency, µM (doses to about 45.8 µM), actives largely listed as inhibitors; hit rate 0.1% among 46,000; also: nearly all actives have a fitted effect of over 65% in size
#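 qHTS, 4-pt dose (0.36-46 umol/L); SKOV3ip1-GFP, 1,200 cells/well, no FBS; primary omental fibroblast/mesothelial co-culture 48 h pre-grown; 2 h RT + 16 h 37 C; PBS wash, 4% PFA; GFP count 488/509 nm.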
# p53null 39C tox: kills p53 null cells at the nonpermissive temperature | H1299 p53-null (neo) cells, 39C, ATPlite viability, 24 h | Potency, µM (highest dose often 46.1 µM), hits mostly cytotoxic | hit rate 0.97% among 55,000 | AID 904; also: nearly all actives have a fitted effect of over 50% in size
#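 Temperature-shift cytotoxicity format: compound titrations on p53-null or A138V-expressing H1299 cells held 24 hr at 39C, cell ATP then measured, AC50 from Hill model.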
# mTORC1 inh: mTORC1 pathway inhibition measured by phospho-rpS6; Tsc2-/- p53-/- MEF, phospho-rpS6 immunofluorescence/PI, 24 h; Potency, µM (highest dose often 38.3 µM), hits mostly inhibitors; hit rate 0.78% among 44,000; AID 493208; also: nearly all actives have a fitted effect of over 50% in size
#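 Cell-based qHTS: Tsc2-/- p53-/- MEF, 24 h cpd, 37 °C; fix/perm, anti-phospho-S6 Alexa-488 + PI; Acumen 488 nm scan; pS6/PI ratio, % positive cells; rapamycin 7.5 nM = inhibition ref; PI count = viability.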
# S16 viability: cytotoxicity in S16 Pmp22-F2sN Schwann cells; S16 Pmp22-F2sN Schwann cells viability, CellTiter-Glo, 24 h; Potency, µM (top dose mostly 57.5 µM), usual class: cytotoxic; hit rate 0.48% among 43,000; also: nearly all actives have a fitted effect of over 65% in size
#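 Rat S16 Schwann reporter line, 24 h treatment with library compounds delivered at 23 nL per well. Cell viability by CellTiter-Glo luminescence.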
# PMP22 txn: modulators of PMP22 gene transcription in S16 Schwann cells; hit rate 2% among 43,000; Potency, µM (highest dose often 57.5 µM), usual class: inhibitors; S16 Pmp22-F2sN Schwann cells (luciferase reporters placed in the Pmp22 gene), FLuc/NLuc coincidence luminescence, 24 h; active = clear falling dose curves in both reporters; inconclusive = both reporters move, but less clearly or upward; inactive = either reporter flat; the % is the NLuc reporter signal
#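 Reporter cells (S16 Pmp22-F2sN, 500–1,000 per well) exposed to compounds for 24 h, 37C, 5% CO2; lysis with FLuc read after 10 min, then Stop&Glo and NLuc read after 10 min.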
# NLuc saturating: inhibits NanoLuc at saturating substrate, PMP22 counter-screen; Secreted NLuc enzyme (filtered S16 cell medium), Nano-Glo luminescence; shares compounds with PMP22 txn; Potency, µM (highest dose often 57.5 µM), usual class: inhibitors; AID 1508638; hit rate 4% among 690
# NLuc Km ctr: NanoLuc inhibition at Km substrate, PMP22 artifact check | hit rate 5% among 690 | Potency, µM (highest dose often 57.5 µM), hits mostly inhibitors | secreted NLuc enzyme, coelenterazine luminescence, Km conditions | shares compounds with PMP22 txn
# FLuc counter: firefly luciferase enzyme inhibition artifact for PMP22 screen | shares compounds with PMP22 txn | purified P. pyralis FLuc, luminescence, 10 min | Potency, µM (highest dose often 57.5 µM), actives largely listed as inhibitors | 690 tested, under 10 active | AID 1508640
# Target sequence (P08659 whole entry, looked up): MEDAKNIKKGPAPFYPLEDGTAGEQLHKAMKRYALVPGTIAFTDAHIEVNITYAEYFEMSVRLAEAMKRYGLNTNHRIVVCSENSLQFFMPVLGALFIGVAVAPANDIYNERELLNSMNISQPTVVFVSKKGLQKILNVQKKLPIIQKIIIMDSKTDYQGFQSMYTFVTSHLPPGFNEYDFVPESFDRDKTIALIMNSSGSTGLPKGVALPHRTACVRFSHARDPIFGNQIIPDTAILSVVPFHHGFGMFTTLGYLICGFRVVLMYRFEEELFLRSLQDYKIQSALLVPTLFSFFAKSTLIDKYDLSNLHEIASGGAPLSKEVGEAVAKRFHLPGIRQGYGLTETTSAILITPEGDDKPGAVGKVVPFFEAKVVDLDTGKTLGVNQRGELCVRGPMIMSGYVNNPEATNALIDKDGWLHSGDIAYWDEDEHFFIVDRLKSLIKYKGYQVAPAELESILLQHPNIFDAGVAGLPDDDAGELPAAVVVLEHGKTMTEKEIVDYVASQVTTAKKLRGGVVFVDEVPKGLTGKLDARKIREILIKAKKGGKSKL
# S16 viab conf: S16 Schwann cell cytotoxicity, confirmatory. hit rate 7% among 690. Potency, µM (highest dose often 57.5 µM), most hits filed as cytotoxic. shares compounds with PMP22 txn. S16 Schwann cells viability, CellTiter-Glo ATP luminescence, 24 h
# PMP22 txn cnf: confirmation of modulators of PMP22 gene transcription in S16 cells. AID 1508646. Potency, µM (series often up to 57.5 µM), hits mostly inhibitors. S16 Schwann cells Pmp22-F2sN, dual luciferase, 24 h. shares compounds with PMP22 txn. hit rate 22% among 690; active = clear falling dose curves in both reporters; inconclusive = both reporters move, but less clearly or upward; inactive = either reporter flat; the % is the FLuc reporter signal
# PMP22 HiBiT cnf: confirmation of modulators of rat PMP22 protein expression; 95 tested, under 10 active; shares compounds with PMP22 txn; S16 Schwann cells Pmp22-HiBiT, luminescence, 48 h; Potency, µM (doses to about 27.9 µM), actives largely listed as inhibitors
# Target sequence (P25094 whole entry, looked up): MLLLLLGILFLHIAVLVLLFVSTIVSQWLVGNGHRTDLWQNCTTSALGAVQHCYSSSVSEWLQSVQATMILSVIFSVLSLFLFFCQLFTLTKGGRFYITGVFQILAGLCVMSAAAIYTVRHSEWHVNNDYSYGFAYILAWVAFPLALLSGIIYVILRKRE
# Numbers stand for hits; . = inactive; ? = inconclusive; / = not tested or not shown. Unless noted, calls follow the shape of the dose curve; as a rule, active = well fitted curve in the direction sought with a large enough effect; inconclusive = small, poorly fitted or top-dose-only effect, or another doubt; inactive = no such curve, though single readings can be large; an effect the other way counts as inactive or inconclusive.
SMILES,p53null 32C kill,OvCa metastasis,p53null 39C tox,mTORC1 inh,S16 viability,PMP22 txn,NLuc saturating,NLuc Km ctr,FLuc counter,S16 viab conf,PMP22 txn cnf,others
Cc1ccc(C)c(N2CCN(C(=O)c3cccc(-n4c(C)nc5cccnc54)c3)CC2)c1,.,.,.,.,?,?,/,/,/,/,/,
CCOc1ccc(-c2cn3c(n2)sc2cc(C(=O)NCCCN4CCCCCC4)ccc23)cc1,.,?,.,.,?,?,/,/,/,/,/,
Cc1oc(-c2cccc(Cl)c2)nc1CN1CCC(C(=O)NC(C)c2ccccc2)CC1 (centres undefined),.,.,.,.,.,?,/,/,/,/,/,
O=C(Nc1ccc(Br)c2cccnc12)c1cccc2ccccc12,.,.,.,.,.,16µM,.,.,.,.,?,
Cc1ccccc1-n1c(Cn2nc(-c3cccc(O)c3)c3c(N)ncnc32)nc2cccc(C)c2c1=O,/,.,/,/,/,/,/,/,/,/,/,
COc1ccc(-n2cc(-c3ccc4c(c3)OCO4)n(CC(=O)Nc3cccc(C)c3C)c2=O)c(OC)c1,.,.,?,.,?,.,/,/,/,/,/,
Cc1cccc(NC(=O)Cn2c(=O)oc3cc(S(=O)(=O)NCc4ccccc4)ccc32)c1,?,.,.,.,.,10.6µM,.,.,.,.,.,
Cc1cccc(-n2ncc3c(Nc4c(C)cc(C)cc4C)ncnc32)c1,.,.,.,?,.,.,/,/,/,/,/,
CCOc1ccc(Cc2cc([C@@H]3O[C@H](CO)[C@@H](O)[C@H](O)[C@@H]3O)ccc2Cl)cc1,/,.,/,/,/,/,/,/,/,/,/,
Cn1c(=O)c2cc(C(=O)NCCCN3CCN(c4ccc(F)cc4)CC3)sc2c2ccccc21,.,.,.,.,.,18.9µM,?,.,.,34.3µM,?,
CN(C)CC(=O)N1CCC(c2ccc(NC(=O)c3ncc(C#N)[nH]3)c(C3=CCCCC3)c2)CC1,/,.,/,/,/,/,/,/,/,/,/,
O=C(NC1CC1)c1cccc(-c2ccc3c(NC(=O)C4CC4)n[nH]c3c2)c1,/,.,/,/,/,/,/,/,/,/,/,
Cc1cccc(N2CCN(C(=O)c3cccc(-n4c(C)nc5cccnc54)c3)CC2)c1C,.,.,.,.,.,13µM,?,?,.,.,.,
CCOC(=O)N1CCN([N+]([O-])=NOc2ccc([N+](=O)[O-])cc2C#N)CC1,/,.,/,/,/,/,/,/,/,/,/,
Cc1ccc(-c2c(C)n3c4c(=O)n(C)c(=O)n(C)c4nc3n2-c2cccc(O)c2)cc1,?,.,?,.,.,16µM,?,?,.,.,?,
Cc1ccc(-n2ncc3c(N4CCN(c5ccccc5)CC4)ncnc32)cc1C,.,.,.,.,.,.,/,/,/,/,/,
Cc1ccccc1OCC(=O)Nc1ccccc1C(=O)OCc1cc(=O)n2nc(C3CC3)sc2n1,.,.,.,.,.,2.53µM,.,.,.,.,.,
CCNC(=O)Nc1ccc(-c2nc3c(c(N4CCOC[C@H]4C)n2)CCN(C2COC2)C3)cc1,/,.,/,/,/,/,/,/,/,/,/,
CC1=C(C(=O)O)N2C(=O)[C@@H](NC(=O)[C@H](N)C3=CCC=CC3)[C@H]2SC1,/,.,/,/,/,/,/,/,/,/,/,
COc1ccc(NC(=O)c2ccc3c(c2)c(C)c(C)n3Cc2ccc(F)cc2)cc1,.,.,?,?,.,15µM,.,.,.,.,.,
CCOc1ccccc1NC(=O)C1CCN(S(=O)(=O)c2c(C)noc2/C=C/c2ccco2)CC1,.,.,.,.,.,9.46µM,?,.,.,.,.,
COCCCNC(=O)c1ccc(-n2c(-c3ccccc3)cc3c2CCC(C)C3)cc1 (centres undefined),.,.,.,.,.,18µM,.,.,.,?,2.7µM,PMP22 HiBiT cnf=.
CC(Sc1nc2ccccc2n1C)C(=O)NC(c1ccccc1)c1ccccc1 (centres undefined),.,/,.,/,/,/,/,/,/,/,/,
Cc1c(Cl)cccc1Nc1nn2c(=O)c3ccc(C(=O)NCCC4=CCCCC4)cc3nc2s1,.,.,.,.,.,?,/,/,/,/,/,
COc1ccc(OC)c(C2CC(=O)c3c([nH]c(C(=O)OCC4CCCCC4)c3C)C2)c1 (centres undefined),.,.,.,?,?,.,/,/,/,/,/,
SMILES,p53null 32C kill,OvCa metastasis,p53null 39C tox,mTORC1 inh,S16 viability,PMP22 txn,NLuc saturating,NLuc Km ctr,FLuc counter,S16 viab conf,PMP22 txn cnf,others
C[C@@H](O)[C@H]1C(=O)N2C(C(=O)OCOC(=O)C(C)(C)C)=C(SC3CN(C4=NCCS4)C3)[C@H](C)[C@H]12,/,.,/,/,/,/,/,/,/,/,/,
CCn1c(=O)c2cc(C(=O)NCCCN3CCN(C)CC3)sc2c2ccccc21,.,.,.,.,.,11.3µM,.,.,.,.,.,
CN(C)CCNC(=O)c1ccc(-n2c(-c3ccccc3)cc3c2CCCC3)cc1,.,.,.,?,.,20µM,.,.,.,?,?,
CCC(=O)N[C@H]1CC[C@H](C(=O)N(C)c2ccc(-c3nc4ccccc4o3)cc2)C1,/,.,/,/,/,/,/,/,/,/,/,
CCCCOc1ccc(Cn2c(=O)oc3ccc(C)cc32)cc1,.,.,.,.,.,.,/,/,/,/,/,
CCCN(C(=O)Cn1nc(Cc2ccncc2)c2ccccc2c1=O)c1ccccc1C,.,.,.,.,.,13.4µM,?,?,.,.,?,

# From PubChem
